Compounds with a hit are over-represented: about 7.5% of the library has one in this group of screens.
HCV inhibitor – qHTS Assay for Inhibitors of Hepatitis C Virus (HCV); Huh7.5.1 HCVcc-Cre infection, luciferase reporter, 44 h; Potency, µM (series often up to 41.8 µM), inactives show at the top dose activity change, negative = inhibition, hits mostly inhibitors; hit rate 3.4% among 340,000; AID 651820, 2012; further: potency means the concentration at half of the fitted maximal effect
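Infectious HCV cell culture screen: compound-treated cells (1,000/well, pre-plated 4 h) are infected with HCVcc-Cre at roughly 0.5 moi and grown 44 h. Infection is quantified by luciferase signal after 15 min substrate incubation at room temperature.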
Vaccinia mCherry – qHTS for Stage-Specific Inhibitors of Vaccinia Orthopoxvirus: mCherry Reporter Primary qHTS; Vaccinia virus mCherry reporter infection, fluorescence; Potency, µM (doses to about 36.5 µM), inactives show top-dose activity change, negative = inhibition, most hits filed as inhibitors; hit rate 0.63% among 310,000; calls by dose curve; tested in A549 cells; further: potency means the concentration at half of the fitted maximal effect; nearly all actives have a fitted effect of over 35% in size
HCMV antiviral – qHTS Assay for inhibitors of the human cytomegalovirus (HCMV); hit rate 4.5% among 410,000; activity change, negative = inhibition, % at 57.5 µM; HFF cells, HCMV-luciferase reporter, 72 h; hits give low values; in the data active means activity change below about -60%; inconclusive means no clear call, values can overlap the other calls; inactive means above about -39%
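Two-dose cell screen: HFF monolayers treated with compounds and infected with luciferase-expressing HCMV at 1 PFU/cell, 72 h at 37C, then lysed for luciferase measurement.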
VACV Venus inh – qHTS for Stage-Specific Inhibitors of Vaccinia Orthopoxvirus: Venus Reporter Primary qHTS; AID 720580, 2013; Vaccinia virus Venus reporter expression, fluorescence; hit rate 0.46% among 330,000; Potency, µM (highest dose often 36.5 µM), for inactives: at the top dose activity change, negative = inhibition, hits mostly inhibitors; calls by dose curve; tested in A549 cells; further: potency means the concentration at half of the fitted maximal effect; nearly all actives have a fitted effect of over 30% in size
FBPA Giardia inh – qHTS Assay for Inhibitors of Fructose-1,6-bisphosphate Aldolase from Giardia Lamblia; purified Giardia FBPA; Potency, µM (series often up to 59.6 µM), for the others: at the highest dose activity, negative = inhibition, hits mostly inhibitors; A8B2U2; hit rate 0.71% among 290,000; further: potency means the concentration at half of the fitted maximal effect; nearly all actives have a fitted effect of over 55% in size
Target sequence (A8B2U2 whole entry, looked up): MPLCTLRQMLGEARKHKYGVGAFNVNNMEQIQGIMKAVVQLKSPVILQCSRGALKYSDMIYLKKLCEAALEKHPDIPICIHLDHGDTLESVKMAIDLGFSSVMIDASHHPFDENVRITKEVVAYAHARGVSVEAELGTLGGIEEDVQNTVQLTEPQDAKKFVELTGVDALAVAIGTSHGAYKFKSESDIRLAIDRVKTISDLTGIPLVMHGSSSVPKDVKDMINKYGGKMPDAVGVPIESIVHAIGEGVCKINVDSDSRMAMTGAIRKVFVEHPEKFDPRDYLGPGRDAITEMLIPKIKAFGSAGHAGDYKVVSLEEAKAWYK
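Giardia FBPA (40 nM reagent) was preincubated 10 min at RT with compound (up to 57.5 uM final), then substrate plus GAPDH/TPI/NAD/arsenate coupling system with diaphorase/resazurin was added; resorufin fluorescence (525/598 nm) was read after 20 min.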
FMDV inh – High Throughput Screening for Foot and Mouth Disease Virus Antivirals | Potency, µM (titrated, usually from 57.9 µM), inactives show at the highest dose activity change, negative = inhibition, actives largely listed as inhibitors | hit rate 1.2% among 410,000 | FMDV antiviral cell-based qHTS; calls by dose curve; tested in HEK293T cells; further: read-out not given here; potency means the concentration at half of the fitted maximal effect; nearly all actives have a fitted effect of over 45% in size
* hit, by the source's call; i = inactive; ? = inconclusive; / = no result shown; + = active, no number; ! = a repeat was not active; [ ] = remark or other dose. Unless noted, the call rests on the fitted dose curve; in most records, active means well fitted curve in the direction sought with a large enough effect; inconclusive means small, poorly fitted or top-dose-only effect, or another doubt; inactive means no such curve, though single readings can be large; an effect the other way counts as inactive or inconclusive. On the % scale 0 is the no-effect control and ±100 the full control effect.

SMILES | HCV inhibitor | Vaccinia mCherry | HCMV antiviral | VACV Venus inh | FBPA Giardia inh | FMDV inh
CC(=O)C1=C(O)C(=O)N(Cc2ccccc2)C1c1ccc([N+](=O)[O-])cc1 (stereo not given) | / | / | -38 | / | 7% | /
CCc1ccc(NC(=O)C2CCCN(S(=O)(=O)c3ccc(F)cc3)C2)cc1 (stereo not given) | / | -14% | 7 | -21% | / | ?
COc1ccc(/C=N\NC(=O)c2ccccc2F)cc1COc1ccc(F)cc1 | -19% | -5% | -16 | -15% | 6% | -17%
O=C(C[C@H]1CC[C@H]2[C@@H](COC[C@@H](O)CN2C(=O)c2cnccn2)O1)NCc1ccc(Oc2ccccc2)cc1 | / | -12% | -68* | -15% | / | -14%
CSCC(C)N1CCC(n2nccc2NC(=O)CCc2ccccc2)CC1 (stereo not given) | 9% | / | 16 | / | -4% | 13%
O=C(Nc1nnc(CSCc2ccc(F)cc2)s1)c1cccc([N+](=O)[O-])c1 | 8% | -5% | -4 | -11% | ? | 40µM*
Cc1cccn2c(=O)cc(COc3cccc(NC(=O)c4ccccc4F)c3)nc12 | / | -8% | -91* | -12% | / | -29%
C=CCN=C1S/C(=C/c2ccc([N+](=O)[O-])cc2)C(=O)N1CC=C | -11% | ? | -16 | 6%[7.34 µM] | 3% | 4%
Cc1c(C(=O)c2ccccc2)c2ccccc2n1C | -25% | i | -17 | -20% | -11% | 3%
O=C(CC(=O)c1c(F)cccc1Cl)c1ccccc1O | 23% | -6% | -18 | -11% | -9% | -6%
Cc1ccsc1/C=N/N=C/c1sccc1C | -10% | / | 111 | / | 18% | -5%
CC(C)(C)C(=O)OC1=CN(Cc2ccccc2)S(=O)(=O)c2ccccc21 | / | 11µM* | -18 | ? | / | 43%
COc1ccc(C)cc1NC(=S)NC(C)c1ccc(OC)c(OC)c1 (stereo not given) | 11µM* | -14% | ? | ? | -1% | 24%
Cc1ncc2c(c1CNC(=O)/C=C/c1cccs1)CCN(C(=O)c1c(C)noc1C)C2 | / | -14% | / | 8% | / | -5%
CC(C)c1cc(C(=O)N2CCCC(N3CCN(c4ccc(F)cc4)CC3)C2)no1 (stereo not given) | ? | -37% | 27 | -6% | / | 26%
CCCCC(=O)Nc1ccc(C(=O)OC2CCCCC2)cc1 | ? | / | -96* | -27% | -2% | -16%
CC(/C=C/c1cccc([N+](=O)[O-])c1)=N/NC(=O)c1cccnc1 | 13% | -24% | -62* | -22% | 7% | -7%
CC(C)c1ccc(/C=C2\C=Cc3ccccc32)cc1 | / | 17% | / | -4% | / | /
Cc1nn2c(=O)cc(COC(=O)Cc3ccccc3)nc2s1 | / | 4% | 6 | -2% | / | -7%
O=C(O[C@H]1[C@H](Cc2ccccc2)NS(=O)(=O)[C@H]2CC3C=C[C@]12O3)c1ccc(Br)cc1 | / | -3% | / | -22% | / | /
Cc1cccc(C(=O)N2CCCC(N3CCN(c4cccc(Cl)c4)CC3)C2)n1 (stereo not given) | -20% | -19% | 57 | -12% | / | -8%
Cc1cc(C(=O)N/N=C/c2cc(Br)ccc2OC(=O)c2ccccc2Cl)n[nH]1 | ? | 6.3µM* | ? | ? | 9% | -13%
CCCc1c(-c2cccc(Cl)c2)ncn1Cc1ccccc1OC | / | -10% | -23 | -12% | / | ?
COc1ccc(-c2c(C)c3ccc(O)c(CN4CCCC4)c3oc2=O)cc1 | / | -11%[7.34 µM] | 3 | -11%[7.34 µM] | / | -5%
C=CCOc1c(Cl)cc(C2NC(=O)NC(C)=C2C(=O)OC)cc1Cl (stereo not given) | 11µM* | ? | -20 | -19% | 3% | /
SMILES | HCV inhibitor | Vaccinia mCherry | HCMV antiviral | VACV Venus inh | FBPA Giardia inh | FMDV inh
CC(=O)c1ccc(NC(=O)c2cc3c(=O)oc4ccc(C)cc4c3s2)cc1 | / | -2% | -93* | 2% | / | 1%
CCN(c1ccccc1)S(=O)(=O)c1cccc(C(=O)Nc2cccc(C)n2)c1 | / | -9% | -14 | -20% | / | -24%
COc1ccc2oc(=O)c(-c3nc(C)cs3)cc2c1 | -9% | / | 64 | / | -1% | 37%
COc1cccc(CC(=O)Nc2ccc3nc(Nc4cccc(C(F)(F)F)c4)cc(C)c3c2)c1 | / | -11% | -72* | -14% | / | ?
N#CCC(CNc1ncc(C(F)(F)F)cc1Cl)OC(=O)c1ccc(Cl)cc1 (stereo not given) | ? | ? | -62* | ? | -1% | /
Cc1ccc(NC2=C(Cl)C(=O)c3ccccc3C2=O)cc1 | 7.1µM* | -19% | 39 | -1% | ? | -37%
CCOc1cccc(NCc2cc3c(C(C)(C)C)nn(-c4ccccc4)c3[nH]c2=O)c1 | 13µM* | i | 6 | -15% | -5% | /
COc1ccccc1NC(=O)N(Cc1ccco1)Cc1cc2cc(C)cc(C)c2[nH]c1=O | 3.2µM* | -22% | -12 | ? | 3% | ?
Cn1cc([N+](=O)[O-])c(C(=O)Nc2ccc(-c3nc4ccccc4o3)cc2)n1 | ? | / | -9 | / | 0% | -43%
O=C(/C=C/c1ccccc1)c1c(O)n(CCc2ccccc2)c(=O)[nH]c1=O | 32% | -3% | -4 | -3% | 10% | 13µM*
Cc1ccsc1C(=O)NNC(=O)c1cccc(S(=O)(=O)N2CCCC2)c1 | 5% | i | + | 0% | / | -2%
CCC(C)Nc1nc(N)c([N+](=O)[O-])c(Nc2ccccc2OC)n1 (stereo not given) | 13µM* | -4%[7.34 µM] | ? | -16%[7.34 µM] | -3% | ?
CCCCCCCCN1C(=O)[C@H](CC(=O)NCc2ccc(C)o2)C[C@@]2(C(=O)OC)CCCCC=C12 | / | -18% | -3 | -8% | / | -9%
Cc1ccc(NC(=O)c2ccc3ccccc3n2)cc1S(=O)(=O)N1CCOCC1 | -30% | i | 5 | -11% | -10% | -2%
CCOC(=O)N1CCC(NCCNC(=O)c2ccccc2)CC1 | 6% | i | -70*! | -12% | -15% | 10%
CC(=O)N1N=C(c2cccc([N+](=O)[O-])c2)OC1c1ccc(Cl)cc1Cl (stereo not given) | 10µM* | / | 30 | / | 1% | ?
Cc1c(C(=O)N2CCCCC2)c(S(=O)(=O)N2CCC(C)CC2)c(C)n1C | 31% | i | + | -6% | 8% | 4%
CCOC(=O)/C(C#N)=C\c1cn(C)c2ccccc12 | 5% | -3% | 25 | -5% | -4% | 9%
CCOC(=O)C1=C[C@@H](C(C)(C)C)N(S(=O)(=O)c2ccc(C)cc2)[C@H]1c1ccccc1Cl | / | i | -26 | -4% | / | ?
O=C(NN=C1CCCC1)c1[nH]c2ccc(Br)cc2c1-c1ccccc1 | -11% | 11µM* | -91* | ? | 0% | -13%

From PubChem BioAssay
